The values that follow come from PubChem BioAssay.

A short description of test [1]: rapamycin-like changes in RPL19A-GFP expression – cell-based, S. cerevisiae, multiplex flow cytometry, primary screen (AID 1862; in the data active means percent of DMSO control GFP below about 86%;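 further: lower values mimic rapamycin by blocking the RPL19A rise seen in DMSO cells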). The following applies: S. cerevisiae RPL19A-GFP strain, flow cytometry fluorescence, 3 h; at 10 µM; stronger effect = lower value. (In flow cytometry, cells or beads pass a laser one at a time.)
Test [2] in a line: TOR pathway GLN3 branch reporter MEP2-GFP changes – S. cerevisiae, multiplex flow cytometry, primary screen (AID 1867).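 Further: median GFP channel fluorescence of barcode-gated MEP2-GFP cells measured by flow cytometry.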 The conditions noted are these: S. cerevisiae MEP2-GFP strain, 3 h, at 10 µM, stronger effect = higher value, 100% means same as DMSO wells.
Test [3] in a line: TOR pathway RTG branch CIT2 reporter changes – S. cerevisiae, GFP fusion, multiplex flow cytometry, primary screen (AID 1870;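 active means percent response above a set limit, the screen-wide mean plus 3 SD, cut at about 130% in these data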;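 further: barcoded CIT2-GFP strain pooled with four other GFP strains with rapamycin as positive control; median GFP fluorescence per well over plate mean of DMSO wells so 100% = DMSO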). The following applies: S. cerevisiae CIT2-GFP expression, 3 h, at 10 µM, stronger effect = higher value.
A short description of test [4]: TOR pathway LAP4-GFP level changes – S. cerevisiae, multiplex flow cytometry, primary screen (AID 1873;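 active means GFP signal, as percent of the solvent control, above the screen mean plus 3 SD, about 149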). The following applies: S. cerevisiae LAP4-GFP expression, 3 h, at 10 µM, stronger effect = higher value.
A short description of test [5]: yeast AGP1-GFP level changes, GLN3 branch – cell-based, multiplex flow cytometry, S. cerevisiae, primary screen (AID 1887;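 active means GFP signal above the screen-wide mean plus 3 SD, that is over about 124.5% of the solvent control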;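 further: AGP1-GFP fusion strain of S. cerevisiae within a five-strain barcoded multiplex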). The conditions noted are these: 3 h, at 10 µM, stronger effect = higher value.
Test [6] in a line: reduced mouse 2C T cell binding to pMHC/ICAM-1 vesicles – MLPCN validation set, flow cytometry, LFA-1/ICAM-1 modulator project, pilot screen (AID 2523;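 active means response below a set limit, under 55% cells CD8-positive and vesicle-bound, and CD8 cells' 90th-percentile brightness under 279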;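 on vesicle binding response: mean PE anti-B7-1 fluorescence of CD8+ cells relative to row control; 100% = QL9-loaded vesicles with DMSO vehicle in the same plate row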). The following applies: 2C mouse CD8+ T cells, at 7 µM, stronger effect = lower value; double positive events: measured here: CD8+/vesicle+ event percentage.
In test [7] the target is Integrin beta-1 (Homo sapiens) + Integrin alpha-4 (Homo sapiens) (UniProt P13612+P05556). Kind of test: alpha4beta1 integrin LIBS antibody binding reduction – U937 cells, HUTS-21 mAb, flow cytometry, validation set, VLA-4 allosteric modulator project, pilot screen (AID 2674;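 active means inhibition above 50%, about 3 SD of the validation set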;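 further: antibody binding induced by the VLA-4 ligand LDV present at three times its Kd; 0% = LDV ligand with antibody and no compound and 100% = antibody without LDV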). The conditions noted are these: HUTS-21 LIBS mAb binding, at 6.7 µM, stronger effect = higher value, binding induced by LDV ligand.
Sequence of Integrin beta-1 (Homo sapiens) + Integrin alpha-4 (Homo sapiens) (P05556 whole entry, looked up): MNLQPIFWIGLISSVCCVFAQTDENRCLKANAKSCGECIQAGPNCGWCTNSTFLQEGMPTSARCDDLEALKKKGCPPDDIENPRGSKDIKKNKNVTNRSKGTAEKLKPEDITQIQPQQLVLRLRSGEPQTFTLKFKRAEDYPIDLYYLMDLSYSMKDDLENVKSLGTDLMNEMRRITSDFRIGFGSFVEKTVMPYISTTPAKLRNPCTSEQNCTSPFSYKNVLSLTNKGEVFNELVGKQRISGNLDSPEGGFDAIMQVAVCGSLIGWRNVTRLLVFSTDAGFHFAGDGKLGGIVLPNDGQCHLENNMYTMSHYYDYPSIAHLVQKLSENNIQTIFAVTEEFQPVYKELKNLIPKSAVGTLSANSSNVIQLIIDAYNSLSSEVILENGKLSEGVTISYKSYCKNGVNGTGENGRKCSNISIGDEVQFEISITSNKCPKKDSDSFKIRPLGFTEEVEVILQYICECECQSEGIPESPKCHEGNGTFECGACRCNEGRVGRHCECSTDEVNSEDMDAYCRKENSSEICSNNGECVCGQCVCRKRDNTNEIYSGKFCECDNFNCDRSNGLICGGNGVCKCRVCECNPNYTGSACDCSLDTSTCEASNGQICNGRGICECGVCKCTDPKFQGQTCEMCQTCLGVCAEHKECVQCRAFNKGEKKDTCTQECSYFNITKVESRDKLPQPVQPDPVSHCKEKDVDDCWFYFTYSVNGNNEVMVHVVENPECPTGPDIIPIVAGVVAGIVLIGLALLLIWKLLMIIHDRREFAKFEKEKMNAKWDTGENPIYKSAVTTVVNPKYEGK
Sequence of Integrin beta-1 (Homo sapiens) + Integrin alpha-4 (Homo sapiens) (P13612 whole entry, looked up): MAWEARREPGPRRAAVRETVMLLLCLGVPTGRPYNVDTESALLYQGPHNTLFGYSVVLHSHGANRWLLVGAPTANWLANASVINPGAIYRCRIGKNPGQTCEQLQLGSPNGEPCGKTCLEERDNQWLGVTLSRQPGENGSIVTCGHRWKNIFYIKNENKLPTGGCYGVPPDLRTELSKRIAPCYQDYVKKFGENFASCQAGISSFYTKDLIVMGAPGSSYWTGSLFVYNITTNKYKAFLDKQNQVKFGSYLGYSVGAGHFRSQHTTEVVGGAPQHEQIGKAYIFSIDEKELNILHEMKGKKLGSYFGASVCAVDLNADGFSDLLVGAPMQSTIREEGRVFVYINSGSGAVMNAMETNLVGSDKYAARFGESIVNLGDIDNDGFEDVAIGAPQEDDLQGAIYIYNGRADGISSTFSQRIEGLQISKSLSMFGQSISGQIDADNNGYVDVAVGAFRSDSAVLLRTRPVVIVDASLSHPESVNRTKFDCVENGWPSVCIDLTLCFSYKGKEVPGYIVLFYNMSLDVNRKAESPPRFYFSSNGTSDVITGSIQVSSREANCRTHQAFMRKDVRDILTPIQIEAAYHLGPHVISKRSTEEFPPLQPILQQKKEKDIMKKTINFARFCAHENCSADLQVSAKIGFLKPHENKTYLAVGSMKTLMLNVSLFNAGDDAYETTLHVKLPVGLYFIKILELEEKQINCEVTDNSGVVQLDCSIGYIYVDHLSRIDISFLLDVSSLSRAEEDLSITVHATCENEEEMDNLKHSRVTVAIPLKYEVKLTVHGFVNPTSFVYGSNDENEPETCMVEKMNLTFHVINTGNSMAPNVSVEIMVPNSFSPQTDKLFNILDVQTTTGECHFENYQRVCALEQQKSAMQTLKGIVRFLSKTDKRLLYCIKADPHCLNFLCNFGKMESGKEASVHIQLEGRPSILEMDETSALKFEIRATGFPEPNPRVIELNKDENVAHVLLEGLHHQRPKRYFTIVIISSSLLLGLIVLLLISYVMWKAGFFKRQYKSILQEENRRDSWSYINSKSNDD

Test [8] in a line: calorie-restriction mimetic ROS inhibitors, yeast – validation compound set, pilot screen (AID 2706;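 active means superoxide response below 65% of plate, a cut near 3 SD across the whole screen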;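 further: yeast exposed to compound for one week at 30 degrees C before staining; 100% = mean of all compound wells on the same plate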). The following applies: S. cerevisiae aging, superoxide DHE fluorescence; at 10 µM; stronger effect = lower value.
In test [9] the target is Beta-adrenergic receptor kinase 1 (Homo sapiens) (UniProt P25098). Briefly: GRK2 binders displacing RNA aptamer, biochemical, validation, human GRK2, bead flow cytometry (AID 488806;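 active means aptamer binding inhibition above 30%, about 3 SD of noise from non-fluorescent compounds; inactive means inhibition at or below 30%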). The conditions noted are these: bead-bound GRK2, FAM-aptamer displacement, at 10 µM, stronger effect = higher value.
Sequence of Beta-adrenergic receptor kinase 1 (Homo sapiens) (P25098 whole entry, looked up): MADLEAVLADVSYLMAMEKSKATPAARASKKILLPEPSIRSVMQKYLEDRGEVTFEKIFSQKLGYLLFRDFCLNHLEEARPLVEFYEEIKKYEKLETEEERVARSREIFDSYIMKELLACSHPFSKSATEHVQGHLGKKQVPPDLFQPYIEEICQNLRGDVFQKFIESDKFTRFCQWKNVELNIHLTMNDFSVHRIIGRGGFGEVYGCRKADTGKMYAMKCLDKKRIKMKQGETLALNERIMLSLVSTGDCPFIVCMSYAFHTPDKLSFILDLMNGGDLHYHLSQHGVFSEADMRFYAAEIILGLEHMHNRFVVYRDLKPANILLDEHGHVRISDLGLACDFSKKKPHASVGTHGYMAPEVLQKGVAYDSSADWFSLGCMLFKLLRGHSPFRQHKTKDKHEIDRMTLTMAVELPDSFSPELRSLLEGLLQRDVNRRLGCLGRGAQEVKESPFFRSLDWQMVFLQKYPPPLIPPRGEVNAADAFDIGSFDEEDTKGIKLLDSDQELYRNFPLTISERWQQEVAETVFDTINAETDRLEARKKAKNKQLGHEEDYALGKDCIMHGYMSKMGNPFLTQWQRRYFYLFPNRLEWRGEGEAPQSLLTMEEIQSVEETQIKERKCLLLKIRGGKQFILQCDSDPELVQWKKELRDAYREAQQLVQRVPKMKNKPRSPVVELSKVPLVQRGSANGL
Test [10] has as its target Beta-2 adrenergic receptor (Homo sapiens) (UniProt P07550). Kind of test: agonist-induced loss of surface beta2AR – cell-based, FAP fluorogen, flow cytometry, validation set, pilot screen (AID 504459;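 active means percent response above 42, roughly 3 SD of non-fluorescent test compounds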;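 further: agonist-driven loss of surface beta2AR via internalization measured by FAP dye flow cytometry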). The following applies: Am2.2-beta2AR cells, at 10 µM, stronger effect = higher value.
Test [11] concerns the target AP-2 complex subunit beta (Homo sapiens) (UniProt P63010). Briefly: beta-arrestin/AP2 interaction blockers – biochemical, validation set, GST-AP2 beads, flow cytometry, pilot screen (AID 504541;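 active means inhibition above 54%, about 3 SD of non-fluorescent compounds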;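 further: AP2 carries R879A mutation and is captured from E. coli lysate; bead-bound FITC arrestin peptide fluorescence measuring arrestin peptide binding to AP2; 0% = DMSO wells and 100% = excess unlabeled arrestin peptide control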). The conditions noted are these: FITC arrestin peptide, at 10 µM, stronger effect = higher value, AP2 beta2 appendage fragment, R879A mutant.
Test [12] can be described thus: cytosolic pH regulators acting via V-ATPase – S. cerevisiae, pHLuorin, HTS validation (AID 504600; in the data active means response above about 15%;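 further: plate controls were DMSO for no effect and reference compound for full effect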). The following applies: V-ATPase proton transport, at 10 µM, stronger effect = higher value.
The test system of test [13] is anti-desmoglein-3 scFv antibody binding to human DSG3. Kind of test: blockers of pathogenic pemphigus antibody–desmoglein-3 binding – biochemical, validation compound set, bead-based, flow cytometry, pilot screen (AID 588368;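 active means binding below the plate cutoff, the plate median minus 3 SD, with a reading above zero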;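 further: signal is the median channel fluorescence of bead-bound GFP antibody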). The following applies: Protein G beads, DSG3-Fc, scFv-GFP binding, at 10 µM, stronger effect = lower value.
Test [14] is described as follows: Nile Red efflux blockade in pump-expressing yeast – validation compound set, multiplex, phenotypic, pilot screen (AID 588506;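 active means efflux inhibition above 0.42, the validation set average plus 4 SD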;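 further: Nile Red retained in cells so higher fluorescence means more efflux inhibition; 0 = negative control wells and 1 = enniatin B 25 µM full block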). The conditions noted are these: S. cerevisiae pump-expressing triplex, Nile Red efflux flow cytometry; at 10 µM; stronger effect = higher value; the pumps come from Candida albicans.
For test [15], the target named is ATP-binding cassette sub-family B member 6 (Homo sapiens) (UniProt Q9NP58). Briefly: blockers of ABCB6-driven porphyrin uptake – K562-ABCB6 cells, flow cytometry, validation set, pilot screen (AID 588550;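 active means inhibition above the screen-wide mean plus 3 SD, about 51%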;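 further: 0% = DMSO wells and 100% = benzethonium chloride 70 µM positive control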). The following applies: K562-ABCB6 porphyrin accumulation, 1 h, at 10 µM, stronger effect = higher value.
Sequence of ATP-binding cassette sub-family B member 6 (Homo sapiens) (Q9NP58 whole entry, looked up): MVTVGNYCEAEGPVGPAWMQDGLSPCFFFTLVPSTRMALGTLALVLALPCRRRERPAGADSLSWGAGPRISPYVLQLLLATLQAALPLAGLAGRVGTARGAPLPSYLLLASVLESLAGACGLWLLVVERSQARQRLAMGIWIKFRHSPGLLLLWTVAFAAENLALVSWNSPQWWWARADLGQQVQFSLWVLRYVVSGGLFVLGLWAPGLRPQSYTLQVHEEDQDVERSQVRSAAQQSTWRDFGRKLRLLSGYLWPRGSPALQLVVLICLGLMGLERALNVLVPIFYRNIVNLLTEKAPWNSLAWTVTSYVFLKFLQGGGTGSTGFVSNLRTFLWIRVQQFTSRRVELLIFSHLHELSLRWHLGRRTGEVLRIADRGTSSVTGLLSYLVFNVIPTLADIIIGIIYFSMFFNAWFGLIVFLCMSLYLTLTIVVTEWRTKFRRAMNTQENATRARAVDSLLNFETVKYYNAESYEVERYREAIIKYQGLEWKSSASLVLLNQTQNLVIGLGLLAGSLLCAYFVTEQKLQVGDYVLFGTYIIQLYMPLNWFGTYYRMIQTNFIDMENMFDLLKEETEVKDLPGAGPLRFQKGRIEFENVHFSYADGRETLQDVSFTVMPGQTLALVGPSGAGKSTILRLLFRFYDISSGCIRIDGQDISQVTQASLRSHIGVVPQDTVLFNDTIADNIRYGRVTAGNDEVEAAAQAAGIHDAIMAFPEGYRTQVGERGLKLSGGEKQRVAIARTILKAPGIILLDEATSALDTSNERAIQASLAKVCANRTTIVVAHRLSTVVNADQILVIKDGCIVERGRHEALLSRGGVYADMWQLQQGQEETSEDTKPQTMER
Test [16] can be described thus: AML differentiation inducers, ER-HoxA9 marrow cells – cell-based, GFP/MAC1 double positive, flow cytometry, validation set, primary screen (AID 588685;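 active means differentiation response of at least 50%, scaled between solvent and reference control, from cells with both markers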;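 further: compound exposure lasts four days before antibody staining and flow analysis; 0% = DMSO wells and 100% = 5 µM fulvestrant positive control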). The following applies: stronger effect = higher value, normalized: vehicle 0, fulvestrant 100.

Molecules are shown by their SMILES. Inconclusive results are not listed. Calls of active or inactive are those of the source.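 How the source made its calls, unless noted: active means GFP response, as percent of the DMSO control, above the screen-wide mean plus 3 SD, about 139; inconclusive means no response measured because the compound's own fluorescence interfered; inactive means the rest.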

Sequence of Beta-2 adrenergic receptor (Homo sapiens) (P07550 whole entry, looked up): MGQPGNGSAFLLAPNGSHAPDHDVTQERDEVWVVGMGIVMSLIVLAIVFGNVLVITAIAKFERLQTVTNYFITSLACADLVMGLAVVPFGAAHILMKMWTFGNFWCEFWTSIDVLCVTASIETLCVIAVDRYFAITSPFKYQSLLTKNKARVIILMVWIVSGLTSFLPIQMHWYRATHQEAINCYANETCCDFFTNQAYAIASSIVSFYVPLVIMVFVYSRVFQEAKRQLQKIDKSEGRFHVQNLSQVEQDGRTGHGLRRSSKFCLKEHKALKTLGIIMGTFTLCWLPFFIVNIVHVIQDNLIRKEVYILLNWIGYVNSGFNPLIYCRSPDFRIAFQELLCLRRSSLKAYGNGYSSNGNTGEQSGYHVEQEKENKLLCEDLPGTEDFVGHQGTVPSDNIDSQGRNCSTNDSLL
Sequence of AP-2 complex subunit beta (Homo sapiens) (P63010 whole entry, looked up, the tested form may be a part, one chain of several): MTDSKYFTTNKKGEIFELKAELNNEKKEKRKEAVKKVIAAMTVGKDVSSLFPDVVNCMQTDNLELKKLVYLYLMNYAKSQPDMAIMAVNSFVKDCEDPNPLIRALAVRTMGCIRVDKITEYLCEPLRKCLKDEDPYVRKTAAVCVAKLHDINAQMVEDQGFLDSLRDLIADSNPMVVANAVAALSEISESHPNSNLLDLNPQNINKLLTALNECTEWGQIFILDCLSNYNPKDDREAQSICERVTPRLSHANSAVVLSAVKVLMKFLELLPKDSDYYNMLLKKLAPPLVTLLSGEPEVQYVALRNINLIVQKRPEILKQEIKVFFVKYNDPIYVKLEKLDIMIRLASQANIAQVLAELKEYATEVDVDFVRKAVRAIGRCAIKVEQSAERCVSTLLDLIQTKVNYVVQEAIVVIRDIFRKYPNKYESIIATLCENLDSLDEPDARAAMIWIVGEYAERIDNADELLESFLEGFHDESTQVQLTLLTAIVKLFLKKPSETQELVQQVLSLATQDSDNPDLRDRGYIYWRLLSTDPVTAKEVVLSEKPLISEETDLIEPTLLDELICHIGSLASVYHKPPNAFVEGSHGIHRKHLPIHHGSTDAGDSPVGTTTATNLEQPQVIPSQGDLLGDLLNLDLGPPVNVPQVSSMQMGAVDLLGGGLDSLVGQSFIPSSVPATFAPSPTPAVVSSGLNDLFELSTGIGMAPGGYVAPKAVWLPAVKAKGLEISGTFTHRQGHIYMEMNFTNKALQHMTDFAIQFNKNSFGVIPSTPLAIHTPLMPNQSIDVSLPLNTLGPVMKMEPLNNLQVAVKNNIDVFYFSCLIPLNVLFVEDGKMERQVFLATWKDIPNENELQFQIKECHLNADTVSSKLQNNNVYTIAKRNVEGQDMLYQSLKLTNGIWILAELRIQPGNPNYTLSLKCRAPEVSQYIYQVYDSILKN

As to `COc1cc2cc(C(=O)O)[nH]c2c(OC)c1OC`, the percent of DMSO control GFP in test [1] is 102% (inactive). Moreover, the GFP response vs DMSO in test [2] and in test [4] was 106% (inactive) throughout. Further, the percent response of DMSO control in [3] is 96.6% (inactive). Besides, the GFP response, % of DMSO in test [5] is 99.5% (inactive). For the same compound, the double positive events in test [6] was 61%. Also, the vesicle binding response in test [6] was 187% (inactive). For the same compound, the inhibition in test [7] is -1.49% (inactive); in test [11], -16.9% (inactive); in [15], -4% (inactive). The superoxide response (% of plate) in test [8] was 112% (inactive). Moreover, in test [9], the aptamer binding inhibition is 0% (inactive). For the same compound, the figures for the response in test [10] and in test [12] were -2.07% (inactive) and -0.34% (inactive), respectively. In addition, the binding (% of control) in [13] was 98.7% (inactive). Moreover, the efflux inhibition (fraction of control) in test [14] was -0.32 (inactive). Besides, the differentiation response in test [16] is 8.06% (inactive).
Regarding `Cc1ccccc1NC(=O)NCCc1c[nH]c2ccccc12`, in test [1], the percent of DMSO control GFP was 101% (inactive). Besides, the GFP response vs DMSO in [2] is 107% (inactive); in test [4], 89.4% (inactive). The percent response of DMSO control in test [3] is 101% (inactive). Further, the GFP response, % of DMSO in test [5] was 98.8% (inactive). Also, the double positive events in test [6] is 60.8%. Further, in [6], the vesicle binding response was 12.4% (inactive). Further, the inhibition in test [7] was 9.71% (inactive); in [11] it was 7.09% (inactive); in test [15], 10% (inactive). In addition, the superoxide response (% of plate) in test [8] was 96.6% (inactive). For the same compound, in [9], the aptamer binding inhibition is 2% (inactive). For the same compound, the values for the response in test [10] and in [12] were 9.05% (inactive) and -3.03% (inactive), respectively. Also, in [13], the binding (% of control) is 101% (inactive). Besides, in test [14], the efflux inhibition (fraction of control) was 0.07 (inactive). The differentiation response in test [16] was -1.88% (inactive).
Take `COc1ccc2[nH]cc(C3N4CC5(C)CN3CC(C)(C4)C5=O)c2c1` (stereo not drawn): in test [1], the percent of DMSO control GFP was 103% (inactive). For the same compound, the GFP response vs DMSO in test [2] and in test [4] was 103% (inactive) throughout. For the same compound, the percent response of DMSO control in [3] is 107% (inactive). The GFP response, % of DMSO in test [5] was 107% (inactive). This compound returned a double positive events in test [6] of 59.2%. In [6], the vesicle binding response was 138% (inactive). The inhibition in test [7] was 9.63% (inactive); in test [11] it was 10.8% (inactive); in test [15], 2% (inactive). For the same compound, in [8], the superoxide response (% of plate) was 105% (inactive). Besides, the aptamer binding inhibition in test [9] was -2% (inactive). The response was -5.37% (inactive) in [10] and 1.5% (inactive) in [12]. The binding (% of control) in test [13] is 101% (inactive). For the same compound, in [14], the efflux inhibition (fraction of control) is -0.08 (inactive). Further, in [16], the differentiation response is -11.9% (inactive).
On to `CC1(C)CC(NC(=O)C23CCC(C)(C(=O)C2=O)C3(C)C)CC(C)(C)N1` (stereo not drawn), for which the percent of DMSO control GFP in [1] was 99% (inactive). For the same compound, the GFP response vs DMSO in test [2] was 112% (inactive); in test [4] it was 116% (inactive). Moreover, in test [3], the percent response of DMSO control was 88.2% (inactive). Moreover, in [5], the GFP response, % of DMSO is 99.2% (inactive). This compound had a double positive events in test [6] of 65.1%. Besides, in test [6], the vesicle binding response was 166% (inactive). In addition, the figures for the inhibition in [7], in [11] and in [15] were 10.5% (inactive), -0.24% (inactive) and 13% (inactive), respectively. The superoxide response (% of plate) in test [8] was 96.1% (inactive). The aptamer binding inhibition in test [9] was 3% (inactive). The response is -4.74% (inactive) in test [10] and 6.45% (inactive) in test [12]. The binding (% of control) in test [13] is 99.7% (inactive). The efflux inhibition (fraction of control) in test [14] was 0.19 (inactive). Further, in [16], the differentiation response is 12% (inactive).

As a reminder, the inhibition is the drop in the measured response relative to a control, in per cent.
